Reference: PubChem BioAssay (NCATS)
Results filed as inconclusive are left out. A number with no mark means an inactive call. Activity calls are given as the source filed them. The call rests on the fitted dose curve; in most records, active means well fitted inhibition curve with a large enough effect; inconclusive means small, poorly fitted or top-dose-only effect; inactive means flat fitted curve, though single readings scatter.

Assay: P-glycoprotein substrates identified in KB-8-5-11 adenocarcinoma cell line, qHTS therapeutic library screen (AID 1346987); further: nearly all actives have a fitted effect of over 65% in size
Conditions: KB-8-5-11 (P-gp overexpressing) viability, CellTiter-Glo, 72 h; series mostly up to 44.5 µM; activity change, negative = cytotoxicity: at the top concentration
Method in brief: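 Human cervical adenocarcinoma KB-8-5-11 cells, selected in colchicine to over-express P-gp and assayed without it, were exposed for 72 h to titrated compounds. An ATP-based luminescent viability signal gave AC50.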
On the % scale 0 is the no-effect control and ±100 the full control effect; potency means the concentration at half of the fitted maximal effect.

Row | SMILES | outcome | activity change, negative = cytotoxicity | Potency
1 | CC1(O)CCC2C(C3C1CCC3(C)O)C2(C)C (stereo unspecified) | inactive |  | 
2 | COc1ccc(C(=O)CC(=O)O)c2c1C=CC(C)(C)O2 |  | 1.19% | 
3 | C=C1CC[C@]2(C(=O)O[C@@H]3O[C@H](CO)[C@@H](O)[C@H](O)[C@H]3O)CC[C@]3(C)C(=CCC4[C@@]5(C)C[C@H](O)[C@@H](O[C@@H]6O[C@H](C(=O)O)[C@@H](O)[C@H](O)[C@H]6O)[C@](C)(C=O)C5CC[C@]43C)C2C1 (stereo partly specified) | inactive [at 9.29 µM] |  | 
4 | COc1cc(Cc2cnc(N)nc2N)c(C(C)C)cc1OC |  | 4.26% | 
5 | C[C@H]1[C@@H](O)[C@H](O)C2[C@]3(C)C([C@@H](O)[C@H]4OC(=O)[C@@H]1[C@@]24C)[C@](C)(O)C=C[C@H]3O[C@@H]1O[C@H](CO)[C@@H](O)[C@H](O)[C@H]1O (stereo partly specified) |  | 9.72% [at 17.3 µM] | 
6 | FC(F)(F)c1nnc2c(Sc3ccccc3)nc3ccc(Cl)cc3n12 |  |  | 4.61 µM (active)
7 | CC(C)(O)C1CC=C(C(=O)OC[C@H]2O[C@@H](OC(=O)C3=CCC(C(C)(C)O)CC3)[C@H](O)[C@@H](O)[C@@H]2O)CC1 (stereo partly specified) | inactive [at 17.3 µM] |  | 
8 | Cc1c(NC(=O)N2CCOCC2)ccc2c1c1ccccc1n2C(C)C |  | 4.12% | 
9 | COc1cc(/C=C/C(=O)O)ccc1O[C@@H]1O[C@H](CO)[C@@H](O)[C@H](O)[C@H]1O[C@@H]1OC[C@](O)(CO)[C@H]1O |  | 2.65% [at 17.3 µM] | 
10 | C/C=C/C=C/C=C/C(=O)OC1C=C2C(O)OC(=O)[C@]2(O)[C@@]2(C)CCCC(C)(C)[C@H]12 (stereo partly specified) |  | -12.5% [at 17.3 µM] | 
11 | C=C1CC2C(C)(CCC(=O)O)C(C(C)(C)O)CCC2(C)C2(C(=O)OC)C(=O)C(C)(O)C(=O)C12C (stereo unspecified) |  | 2.4% [at 17.3 µM] | 
12 | C[C@@H]1O[C@@H](OC2C(CO)OC(OCC3OC(OC(=O)[C@]45CCC(C)(C)CC4C4=CCC6[C@@]7(C)CC[C@@H](O)[C@](C)(C(=O)O)C7CC[C@@]6(C)[C@]4(C)CC5)C(O)C(O)C3O)C(O)C2O)[C@H](O)[C@H](O)[C@H]1O (stereo partly specified) |  | 5.62% [at 9.29 µM] | 
13 | COC1OC(O)C2(CCC3(O2)C(C)CC2OC(=O)C4(C)CCCC3(C)C24)C1O (stereo unspecified) | inactive |  | 
14 | CC(NC(=O)CC(=O)O)C(=O)Nc1ccccc1C(N)=O (stereo unspecified) |  | 6.65% | 
15 | CC(=O)O[C@H]1C[C@@]2(C)[C@@H](CC[C@H]3[C@@]4(C)C=CC(=O)[C@@H](C)[C@@H]4[C@H](OC(C)=O)C(=O)[C@@]32C)/C1=C(\CCC=C(C)C)C(=O)O | inactive [at 17.3 µM] |  | 
16 | CCOC(=O)C(CCc1ccccc1)NC(C)C(=O)N1Cc2ccccc2CC1C(=O)O (stereo unspecified) |  | -4.76% | 
17 | O=C(Nc1ccc(N2CCC(C(=O)N3CCOCC3)CC2)cc1)c1cnc(Oc2ccccc2)nc1 | inactive |  | 
18 | O=C(CCc1ccccc1)c1c(O)c([C@@H]2O[C@H](CO)[C@@H](O)[C@H](O)[C@H]2O)c(O)c([C@@H]2O[C@H](CO)[C@@H](O)[C@H](O)[C@H]2O)c1O | inactive [at 17.3 µM] |  | 
19 | COc1cccc2c1c(O)c(C(=O)N(C)c1ccc(C(F)(F)F)cc1)c(=O)n2C |  | 4.91% | 
20 | C=Cc1ccc(O[C@@H]2O[C@H](CO[C@@H]3O[C@@H](C)[C@H](O)[C@@H](O)[C@H]3O)[C@@H](O)[C@H](O)[C@H]2O)cc1 | inactive [at 17.3 µM] |  | 
21 | CC1(C)C(=O)N2c3ccccc3C(O)(CC(C(=O)O)n3cnc4ccccc4c3=O)C2N1O (stereo unspecified) | inactive [at 17.3 µM] |  | 
22 | CN1CCN(C(=O)c2cc3cc(Cl)ccc3[nH]2)CC1 | inactive |  | 
23 | CC(C)=CCC[C@](C)(O[C@@H]1O[C@H](CO[C@@H]2O[C@@H](CO)[C@H](O)[C@H]2O[C@@H]2OC[C@@H](O)[C@H](O)[C@H]2O)[C@@H](O)[C@H](O)[C@H]1O)[C@H]1CC[C@]2(C)[C@@H]1[C@H](O)CC1[C@@]3(C)CC[C@H](O[C@@H]4O[C@H](CO)[C@@H](O)[C@H](O)[C@H]4O[C@@H]4O[C@H](CO)[C@@H](O)[C@H](O)[C@H]4O)C(C)(C)C3CC[C@]12C (stereo partly specified) | inactive [at 9.29 µM] |  | 
24 | COc1cc(/C=C/C(=O)OC[C@H]2O[C@@H](OC3OC=C(C(=O)O)C4C(O)CC(C)(O)C34)[C@H](O)[C@@H](O)[C@@H]2O)cc(OC)c1O (stereo partly specified) | inactive [at 17.3 µM] |  | 
25 | Cc1onc(-c2ccccc2Cl)c1C(=O)N(C)c1ccc(Cl)cc1 |  | -5.46% | 
26 | C=CC(C)(CCC=C(C)C)O[C@@H]1O[C@H](CO)[C@@H](O)[C@H](O)[C@H]1O (stereo partly specified) | inactive |  | 
